Screens: PubChem BioAssay, several laboratories
Compounds with a hit are over-represented: about 4.2% of the library has one in this group of screens.
NALP1 yeast inh – inhibitors of NALP1 inflammasome in yeast; S. cerevisiae NALP1/ASC/caspase-1 growth, X-gal OD620, 72 h; inhibition, % at 10 µM; 280,000 tested, 0.61% active; in the data active = inhibition mostly above about 24%, no sharp cut-off; inactive = mostly below about 32%
NLRP3 yeast inh – NALP3 inhibition in yeast | 330,000 tested, 0.39% active | AID 2825 | inhibition, % at 10 µM | Yeast reconstituted NLRP3/ASC/caspase-1, beta-gal luminescence, 24 h;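 active = inhibition of 50% or more; inactive = inhibition below 50%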;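 note: plate controls were induced DMSO wells for no effect and uninduced yeast grown without galactose for full effect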
TIM10 inh – inhibits growth of TIM10 yeast strain | S. cerevisiae TIM10 strain growth, BacTiter-Glo luminescence, 24 h | AID 463195 | inhibition, % at 10 µM | 330,000 tested, 1.4% active;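 active = inhibition of 40% or more at the single tested concentration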;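 note: wild-type TIM10 isogenic control strain grown at permissive 25 °C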
V-ATPase pHluor – alters yeast V-ATPase proton transport. S. cerevisiae, pHLuorin cytosolic pH fluorescence. response, % at 10 µM. 350,000 tested, 0.37% active. AID 504577; in the data active = response mostly above about 7.3%, no sharp cut-off; inactive = mostly below about 5.4%; note: actives read high
tim23-1 inh – inhibits growth of tim23-1 mutant yeast; S. cerevisiae tim23-1 growth, BacTiter-Glo luminescence, 24 h; inhibition, % at 20 µM; 330,000 tested, 1.3% active;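 active = growth inhibition of the mutant yeast at or above 50%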;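 note: temperature-sensitive mutant grown at 25 °C; plate controls were DMSO-treated mutant yeast for no effect and medium wells lacking yeast for full effect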
tim10-1 inh – inhibits growth of tim10-1 mutant yeast | S. cerevisiae tim10-1 ts strain growth, BacTiter-Glo, 24 h | inhibition, % at 20 µM | 330,000 tested, 2.2% active;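 active = inhibition of at least 40%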;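 note: mutant grown at 25 °C; 0% = DMSO wells with yeast and 100% = wells holding no yeast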
tim10-1 confirm – confirmation of tim10-1 mutant yeast growth inhibitors; AID 463213; 7,400 tested, 56% active; inhibition, % at 20 µM; shares compounds with tim10-1 inh; S. cerevisiae tim10-1 ts strain growth, BacTiter-Glo, 24 h;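 active = inhibition of yeast growth at or above a set limit in either of two repeat tests at 20 µM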;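 note: tim10-1 mutant grown at permissive 25 °C to find synthetic lethal compounds; 0% = DMSO yeast wells and 100% = medium wells without yeast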
* hit, by the source's call; x = no result shown.

SMILES | NALP1 yeast inh | NLRP3 yeast inh | TIM10 inh | V-ATPase pHluor | tim23-1 inh | tim10-1 inh | tim10-1 confirm
c1ccc(C(c2ccccc2)c2ccn[nH]2)cc1 | 0 | 0 | 2 | -1 | 24 | 44* | 13
COc1ccc(N/C(N)=N/c2nc(C)cc(C)n2)cc1 | x | x | x | 0 | x | x | x
O=C(O)COc1c(-c2ccco2)oc2ccccc2c1=O | 1 | -8 | 14 | -2 | 0 | -3 | x
COc1cc2nc(C3CCC3)n(N)c(=O)c2cc1OC | -11 | 12 | -11 | 1 | 9 | 4 | x
COc1ccc(C(=O)c2ccc(OC)cc2O)c(O)c1 | -9 | 35 | 15 | 2 | 21 | 41* | 36*
COc1ccc(-c2oc3ncnc(NCCCN4CCOCC4)c3c2-c2ccc(OC)cc2)cc1 | 36 | -1 | 29 | 1 | 48 | 41* | 23
COc1ccc2cc3cc(C(=O)N4CC(C)CC(C)C4)oc3nc2c1 (centres undefined) | 2 | 17 | 30 | 2 | 46 | 56* | 21
Cc1ccc(S(=O)(=O)N(C)CC(=O)O/N=C(\N)c2ccccn2)cc1 | 10 | 0 | 0 | 4 | 15 | 16 | x
O=C(O)Cn1nc(C(F)(F)F)c2c1CCC2 | 10 | 6 | -10 | 2 | -4 | -26 | x
CCSc1c([N+](=O)[O-])c(=O)n(-c2ccccc2)c2ccccc12 | x | 30 | 40 | -1 | 45 | 47* | 46*
CCc1ccc(Nc2cnn(-c3nc4ccccc4s3)c(=O)c2Cl)cc1 | -35 | 27 | 18 | -1 | 18 | 2 | x
Cc1cc(C)cc(NC(=O)CN2CCCN(S(=O)(=O)c3ccc(Br)s3)CC2)c1 | 8 | 10 | 29 | 1 | 31 | 44* | 24
CC1CCN(C(=O)c2ccc3c(Cl)c4c(nc3c2)CCCC4)CC1 | 10 | 8 | 8 | 2 | 40 | 47* | 40*
CN(C)C(C)(C)C#CCCCCC#CC(C)(C)N(C)C | -2 | 23 | -54 | -4 | -96 | -14 | x
CCOC(=O)CCCCCC(=O)Nc1ccc2c(c1)CC(=O)N([C@@H](C)CO)C[C@H](C)[C@@H](CN(C)C(=O)Nc1ccc3c(c1)OCO3)O2 | x | 12 | 10 | 5 | 15 | -2 | x
CCCc1cc(-c2n[nH]c(=S)n2-c2cccc(C)c2)cs1 | 29 | 18 | 28 | 0 | 49 | 46* | 39*
COc1cccc2sc3ccc(C#CC4(O)CCCCC4)cc3c(=O)c12 | 13 | -5 | 25 | -1 | 50 | 41* | 21
O=C(Nc1ncccc1Cl)c1ccccc1F | 23 | 6 | -9 | 1 | -6 | 13 | x
CCCN(Cc1ccccc1)C(=S)Nc1cccc(C(F)(F)F)c1 | x | 10 | 25 | 1 | 5 | 47* | 31*
COc1cn(-c2ccccc2)nc1C(=O)Nc1ccccc1 | 13 | 26 | 18 | 0 | 19 | -11 | x
CC(C)CN(CC(C)C)C(=S)Nc1ccc(Cl)cc1 | 0 | 1 | 37 | -1 | 44 | 55* | 47*
Cc1ccc(S(=O)(=O)N(C)c2ccc(OCC(=O)NCc3ccco3)cc2)cc1 | 5 | -2 | 17 | -2 | 17 | 24 | x
Cc1nc2cc(Cl)ccc2n1-c1ccccc1 | x | 13 | -4 | -2 | 24 | 47* | 19
CC(C)c1ccc(NC(=O)CCCN2C(=O)NC(C)(C)C2=O)cc1 | x | 18 | -3 | 5 | -9 | 57* | 2
COc1ccc(NC(=S)/N=C(\N)Nc2nc(C)c3ccc(C)cc3n2)cc1 | 12 | 29 | 29 | 0 | 13 | 40* | 26
SMILES | NALP1 yeast inh | NLRP3 yeast inh | TIM10 inh | V-ATPase pHluor | tim23-1 inh | tim10-1 inh | tim10-1 confirm
Cn1c(=O)[nH]c(=O)c2c1nc(N1CCCCCC1)n2CCCSc1nnnn1-c1ccccc1 | 24 | -2 | 15 | x | 17 | 41* | 24
Cn1c(N)c(C(=O)COC(=O)CCCOc2ccc(Cl)cc2Cl)c(=O)n(C)c1=O | 7 | 14 | 20 | -2 | 20 | 42* | 41*
CCOc1ccc(C(=O)CCC(=O)N2CCN(c3ccc(O)cc3)CC2)cc1 | x | 11 | -3 | 4 | 3 | 5 | x
Cc1ccccc1OCC(=O)Nc1ccc(S(=O)(=O)N2CCCC2)cc1 | x | 5 | 25 | 0 | 23 | 49* | 37*
CC(C)(C)OC(=O)N(CCc1ccccc1)Cc1ccc(OCc2cccc(NC(=O)C3CC3)c2)cc1 | x | x | x | -1 | x | x | x
S=C(Nc1ccccc1)Nc1nccs1 | 12 | 45 | 18 | -1 | 32 | 42* | 18
CCOC(=O)C1NN=C(C(=O)c2ccccc2)C1c1ccc(Cl)cc1 (centres undefined) | 16 | -16 | 9 | -2 | 29 | 43* | 19
Cc1ccc(-n2ccc(=O)c(C(=O)Nc3ccc(S(=O)(=O)N4CCOCC4)cc3)n2)cc1 | -1 | -6 | 20 | 12 | 4 | -3 | x
CN(C)c1nc(Nc2ccc(F)cc2)nc(Oc2ccc(F)cc2)n1 | -8 | 26 | -20 | -4 | 22 | 0 | x
CCOC(=O)N1CCN(c2ncnc3scc(-c4ccccc4)c23)CC1 | 21 | 8 | 9 | -1 | 28 | 32 | x
C/C=C/c1ccc2c(c1)O[C@H](CN(C)C(=O)NC1CCCC1)[C@H](C)CN([C@H](C)CO)S2(=O)=O | x | x | x | 4 | x | x | x
COc1ccc2oc(C(=O)N3CCN(S(=O)(=O)c4ccc(F)cc4)CC3)c(C)c2c1 | x | 18 | 19 | -1 | 33 | 18 | x
CN1N=C(c2ccc(Cl)cc2)CC(c2ccc(Cl)cc2)C1=O (centres undefined) | 12 | 25 | 12 | -2 | 40 | 42* | 29
Cc1cc(SCC(=O)NC(=O)NCc2ccco2)nc2ccccc12 | 4 | 11 | 32 | 0 | 48 | 43* | 35*
CCOC(=O)CSc1nnc2c(n1)C1(C)CCC2C1(C)C (centres undefined) | 20 | -3 | 2 | 7 | 18 | 23 | x
FC(F)(F)c1cccc(N2CCN(c3nnnn3-c3ccccc3)CC2)c1 | x | 10 | 13 | -1 | 26 | 43* | 14
C[C@@H]1CC=C[C@@H]2[C@H]1C(=O)N(Cc1ccccc1)[C@H]2c1cccc(Br)c1 | x | x | 7 | 1 | 44 | 26 | x
CCOC(=O)CN(C(=O)CNC(=O)c1ccco1)C(C(=O)NC1CCCCC1)c1cccc(OC)c1 (centres undefined) | 3 | 12 | 5 | -2 | 0 | 10 | x
Cc1ccc(OC(=O)c2ccc([N+](=O)[O-])cc2Cl)cn1 | 5 | 4 | 13 | -4 | 22 | 43* | 23
C[N+](C)(C)CC(=O)N/N=C/c1c2ccccc2cc2ccccc12 | 14 | 4 | 1 | 0 | 3 | 5 | x
